Data taken from the supplement of paper PMC6331611.
± gives the standard deviation of the averaged measurements. Over roughly 1,600 compounds, “normalized intracellular growth (luminescence, IQM-normalized) in RAW264.7 macrophages” has its median near 1; the lowest 2% begin near 0.43. This is one part of a sample in which the lowest values are shown more often than they occur.

Tested on: Salmonella enterica serovar Typhimurium SL1344
Assay: normalized intracellular growth (luminescence, IQM-normalized) in RAW264.7 macrophages (fraction of plate interquartile mean); higher = more bacterial growth (less inhibition)
Settings: 10 µM

SMILES	normalized intracellular growth (time point: T3 (3 h))	normalized intracellular growth (time point: Tfinal (~6 h))
CC[C@H]1OC(=O)[C@H](C)[C@@H](O[C@H]2C[C@@](C)(OC)[C@@H](O)[C@H](C)O2)[C@H](C)[C@@H](O[C@@H]2O[C@H](C)C[C@H](N(C)C)[C@H]2O)[C@](C)(O)C[C@@H](C)CN(C)[C@H](C)[C@@H](O)[C@]1(C)O	1.05 ± 0.039	0.00697 ± 0.00054
C=C[C@H]1CN2CC[C@H]1C[C@H]2[C@H](O)c1ccnc2ccc(OC)cc12	0.978 ± 0.042	0.953 ± 0.058
CC[n+]1c(-c2ccccc2)c2cc(N)ccc2c2ccc(N)cc21	0.993 ± 0.05	1.13 ± 0.11
Cc1ccc2c(Br)cc(Br)c(OC(=O)c3ccccc3)c2n1	0.944 ± 0.025	1.01 ± 0.097
N#Cc1ccc2c(c1)N(CCCN1CCC(O)CC1)c1ccccc1S2	1.04 ± 0.014	0.869 ± 0.15
O=C(O)c1ccc[n+]([O-])c1	0.967 ± 0.051	1.05 ± 0.023
CCOC(=O)C1=C[C@@H](OC(CC)CC)[C@H](NC(C)=O)[C@@H](N)C1	1.01 ± 0.021	1.33 ± 0.15
Cc1ncc(CSSCc2cnc(C)c(O)c2CO)c(CO)c1O	0.943 ± 0.057	1.06 ± 0.015
O=c1cc[nH]c(=O)[nH]1	0.935 ± 0.09	0.9 ± 0.052
NC[C@H]1O[C@H](O[C@H]2[C@H](O)[C@@H](O[C@H]3O[C@H](CO)[C@@H](O)[C@H](N)[C@H]3O)[C@H](N)C[C@@H]2N)[C@H](N)[C@@H](O)[C@@H]1O	0.81 ± 0.012	0.554 ± 0.025
CO/N=C(\C(=O)N[C@@H]1C(=O)N2C(C(=O)OCOC(=O)C(C)(C)C)=C(/C=C\c3scnc3C)CS[C@H]12)c1csc(N)n1	0.923 ± 0.047	0.0689 ± 0.074
CO/N=C(\C(=O)N[C@@H]1C(=O)N2C(C(=O)O)=C(COC(N)=O)CS[C@H]12)c1ccco1	0.994 ± 0.043	0.732 ± 0.083
CC(=O)c1ccc2c(c1)N(CCCN1CCN(CCO)CC1)c1ccccc1S2	1.04 ± 0.024	0.807 ± 0.11
CCC(=O)O[C@H](CC(=O)O)C[N+](C)(C)C	1.06 ± 0.052	1 ± 0.028
N[C@@H](C(=O)N[C@@H]1C(=O)N2C(C(=O)O)=C(Cl)CS[C@H]12)c1ccccc1	1.03 ± 0.054	1.08 ± 0.021
CO/N=C(\C(=O)N[C@@H]1C(=O)N2C(C(=O)O)=C(CSc3nc(=O)c(O)nn3C)CS[C@H]12)c1csc(N)n1	0.891 ± 0.022	0.311 ± 0.035
O=S(=O)(O)NC1CCCCC1	0.688 ± 0.097	0.748 ± 0.044
CO[C@H]1C[C@H](O[C@@H]2/C(C)=C/C[C@@H]3C[C@@H](C[C@]4(CC[C@H](C)[C@@H](C5CCCCC5)O4)O3)OC(=O)[C@@H]3C=C(C)/C(=N/O)[C@H]4OC/C(=C\C=C\[C@@H]2C)[C@]43O)O[C@@H](C)[C@@H]1O	1.01 ± 0.064	1.16 ± 0.094
C[N+]1(C)[C@@H]2CC[C@H]1C[C@@H](OC(=O)C(O)c1ccccc1)C2 (some centres not stated)	0.968 ± 0.056	1.06 ± 0.025
CCCCCC(C)N (configuration not stated)	0.993 ± 0.077	0.979 ± 0.12
CC1=C(C(=O)O)N2C(=O)[C@@H](NC(=O)[C@H](N)c3ccccc3)[C@H]2SC1	1.017 ± 0.0017	1.07 ± 0.1
